# Sfp PPTase inh: qHTS Assay for Inhibitors of Bacillus subtilis Sfp phosphopantetheinyl transferase (PPTase). 4'-phosphopantetheinyl transferase ffp (Bacillus subtilis), Q9F4F7. Biochemical Sfp PPTase activity, qHTS. Potency, µM, for the others: largest response in the series, negative = inhibition, hits mostly inhibitors. hit rate 3.5% among 310,000. AID 1490, 2009;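 note: the enzyme is Sfp with the accession as filed and its product quenches rhodamine fluorescence; 0% = enzyme reaction without inhibitor and -100% = no enzyme wells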
#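 Buffer: 50 mM Hepes-Na pH 7.6, 10 mM MgCl2, 0.01% Nonidet P-40, 0.01% BSA. Enzyme 15 nM, pre-exposed to compound 15 min; substrates then added and fluorescence change tracked over 30 min.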
# G9a block: qHTS Assay for Inhibitors of Histone Lysine Methyltransferase G9a | Histone-lysine N-methyltransferase EHMT2 (Homo sapiens), Q96KQ7 | G9a H3K9 monomethylation, AlphaScreen, 2 h | Potency, µM (titrated, usually from 102 µM), for the others: at the top dose activity, negative = inhibition, actives largely listed as inhibitors | hit rate 8.8% among 350,000; note: % is set by controls: 0 for no effect and ±100 for the full control effect; nearly all actives have a fitted effect of over 75% in size
#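 AlphaScreen read-out: biotin-H3K9 peptide (500 nM) methylation by 20 nM enzyme with 20 uM SAM, 2 h at room temperature after 15 min compound preincubation; anti-monomethyl H3K9 antibody plus donor/acceptor beads, 10 min dark.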
# L3MBTL1 inh: qHTS Assay for the Inhibitors of L3MBTL1; Potency, µM (titrated, usually from 57.1 µM), for inactives: at the highest dose activity, negative = inhibition, hits mostly inhibitors; hit rate 0.66% among 230,000; AlphaScreen L3MBTL1–H3K9me1 peptide binding; note: % is set by controls: 0 for no effect and ±100 for the full control effect; nearly all actives have a fitted effect of over 60% in size
#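 First, the protein-peptide complex forms for 30 min at room temperature (L3MBTL1 50 nM, biotinylated H3K9me1 peptide 75 nM). Next, compounds are pin-transferred and incubated 30 min. Finally, AlphaScreen beads are added and read after 30 min.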
# BAZ2B block: qHTS Assay for Inhibitors of BAZ2B; AlphaScreen BAZ2B-H3K14Ac peptide displacement; Potency, µM (series often up to 114 µM), for inactives: at the top dose activity change, negative = inhibition, usual class: inhibitors; hit rate 4.4% among 360,000; AID 504333, 2011; note: % is set by controls: 0 for no effect and ±100 for the full control effect; nearly all actives have a fitted effect of over 60% in size
#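 Multi-concentration screen (max 110 uM) measuring displacement of acetylated histone H3 peptide from BAZ2B by AlphaScreen, using 50 nM protein, 50 nM peptide and 10 ug/mL streptavidin donor plus Ni-chelate acceptor beads.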
# HP1b binding inh: HTS for Inhibitors of HP1-beta Chromodomain Interactions with Methylated Histone Tails; AlphaScreen HP1-beta / biotin-H3K9me3 peptide binding; Chromobox protein homolog 1 (Homo sapiens), P83916; hit rate 0.56% among 390,000; Potency, µM (titrated, usually from 114 µM), for inactives: at the top dose activity change, negative = inhibition, hits mostly inhibitors; AID 540317, 2011; note: nearly all actives have a fitted effect of over 70% in size
#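 Compound inhibition of the preformed complex between 50 nM HP1-beta and 50 nM biotinylated H3K9me3 peptide was read by AlphaScreen. Buffer was PBS pH 7.4 with 0.01% Tween-20. Incubations ran 30 min at room temperature, with 10 ug/mL donor/acceptor beads.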
# JMJD2A Tudor inh: qHTS Assay for Inhibitors of JMJD2A-Tudor Domain; hit rate 4.4% among 390,000; Lysine-specific demethylase 4A (Homo sapiens), O75164; Potency, µM (top dose mostly 114 µM), inactives show top-dose activity change, negative = inhibition, actives largely listed as inhibitors; AlphaScreen JMJD2A-Tudor / H3K4me3 peptide binding; note: % is set by controls: 0 for no effect and ±100 for the full control effect; nearly all actives have a fitted effect of over 50% in size
# Target sequence (O75164 whole entry, looked up, the tested form may be a part): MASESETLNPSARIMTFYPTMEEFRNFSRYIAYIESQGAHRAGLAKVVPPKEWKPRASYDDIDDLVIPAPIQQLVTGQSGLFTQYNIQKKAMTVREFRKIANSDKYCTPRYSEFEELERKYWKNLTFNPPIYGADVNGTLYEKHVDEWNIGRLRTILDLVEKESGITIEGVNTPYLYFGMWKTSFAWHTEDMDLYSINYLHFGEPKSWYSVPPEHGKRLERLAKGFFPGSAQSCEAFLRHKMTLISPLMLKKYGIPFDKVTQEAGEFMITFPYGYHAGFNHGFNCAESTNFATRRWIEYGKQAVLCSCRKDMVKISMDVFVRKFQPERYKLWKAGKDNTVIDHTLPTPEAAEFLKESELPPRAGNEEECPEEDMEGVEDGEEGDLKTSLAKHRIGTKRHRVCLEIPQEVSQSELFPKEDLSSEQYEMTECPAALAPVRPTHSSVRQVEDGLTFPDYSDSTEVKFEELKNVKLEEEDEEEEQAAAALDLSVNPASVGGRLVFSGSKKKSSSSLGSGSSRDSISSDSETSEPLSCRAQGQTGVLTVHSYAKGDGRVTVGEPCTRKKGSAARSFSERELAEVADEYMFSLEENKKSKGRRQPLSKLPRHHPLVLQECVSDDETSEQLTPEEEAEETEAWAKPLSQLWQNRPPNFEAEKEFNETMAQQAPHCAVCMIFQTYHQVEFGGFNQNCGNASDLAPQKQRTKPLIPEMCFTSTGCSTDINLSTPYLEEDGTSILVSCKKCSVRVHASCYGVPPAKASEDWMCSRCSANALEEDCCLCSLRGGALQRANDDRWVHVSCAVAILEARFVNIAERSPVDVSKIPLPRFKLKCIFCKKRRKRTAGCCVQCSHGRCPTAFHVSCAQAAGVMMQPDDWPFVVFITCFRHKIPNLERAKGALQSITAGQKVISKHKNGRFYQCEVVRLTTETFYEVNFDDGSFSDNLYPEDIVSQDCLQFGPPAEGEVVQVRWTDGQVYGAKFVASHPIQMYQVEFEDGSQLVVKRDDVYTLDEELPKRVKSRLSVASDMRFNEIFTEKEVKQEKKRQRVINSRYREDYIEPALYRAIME
# An asterisk follows results filed as active; ? = inconclusive; / = no result shown; [ ] = another dose, or the depositor's remark. Shown are actives, neighbours in structure and some others; about 12% of the full set was active somewhere. Calls come from the whole dose curve; as a rule, active = well fitted curve in the direction sought with a large enough effect; inconclusive = small, poorly fitted or top-dose-only effect, or another doubt; inactive = no such curve, though single readings can be large; an effect the other way counts as inactive or inconclusive. Potency is the fitted concentration of half-maximal effect.
SMILES,Sfp PPTase inh,G9a block,L3MBTL1 inh,BAZ2B block,HP1b binding inh,JMJD2A Tudor inh
COc1ccccc1C(=O)Nc1ccncc1,17%,-1%,0%,-1%,37%,3%
CCOc1cc(N2CCOCC2)c(OCC)cc1NC(=O)CC12CC3CC(CC(C3)C1)C2,-3%,13µM*,/,35µM*,-52%,45µM*
Cn1c(N)c(C(=O)N/N=C/c2ccccc2)sc1=S,1%,/,/,1%,14%,-10%
COc1ccccc1CN1CCN(C(=O)c2ccco2)CC1,-22%,22µM*,-2%,?,50µM*,1µM*
COc1ccc(S(=O)(=O)Nc2c(F)cccc2F)cc1,14%,-4%,2%,-14%,50µM*,25µM*
Cn1c(=O)c2c(ncn2CCC(=O)N/N=C/c2cccnc2)n(C)c1=O,3%,-8%,4%,-1%,46%,19%[57.1 µM]
O=S(=O)(c1ccc2ccccc2c1)N1CCN(c2ccc(O)cc2)CC1,/,/,-28%,/,?,35µM*
O=C(C[n+]1cc(-c2ccccc2)n2c1CCCCC2)c1ccc(Cl)cc1,4%,-9%[59 µM],12%,-3%,44%,3%
CCn1c(-c2csc3ccccc23)n[nH]c1=S,-5%,2.2µM*,16%,-28%,-19%,13µM*
Nc1ccc(Oc2ccc3nc(-c4ccccc4)c(-c4ccc([N+](=O)[O-])cc4)nc3c2)cc1,18%,32µM*,?,?,-36%,?
Cc1ccc(NC2=C/C(=N\S(=O)(=O)c3cccs3)c3ccccc3C2=O)c(C)c1,-7%,7.9µM*,3.2µM*,3.5µM*,5.6µM*,4.5µM*
C/C(=C\CO)CCC(C)CCCC(C)CCCC(C)C (configuration not stated),7%,/,/,/,/,/
O=C(c1ccco1)N1CCC2(CCCN(Cc3ccccc3)C2)CC1,-6%,4%[12.7 µM],/,/,/,/
COc1cccc2cc(-c3nc4sc(C(=O)Nc5ccc(F)cc5F)c(C)c4c(=O)[nH]3)c(=O)oc12,/,-1%[59 µM],/,-16%,46%,-20%
O=C(Nc1ccc(Cl)c(Cl)c1)N(Cc1c[nH]c2ccccc12)C1CCCCC1,/,4%[59 µM],/,/,0%,-30%
CCOC(=O)c1cc(-c2ccccc2)n(CCC(=O)NC(C)CC)c1C (configuration not stated),18%,1%[59 µM],19%,-32%,3%,-19%
Cc1cnc(CNc2ccnc(-c3ccccc3Cl)n2)cn1,-8%,/,/,/,/,/
Cc1cc(OCC(=O)N2CCN(c3cccc(Cl)c3)CC2)c2c(C)c(C)c(=O)oc2c1,40µM*,4%,/,-11%[57.1 µM],52%,-22%
Cc1cccc(CN2CC34C=CC(CC3S2(=O)=O)O4)c1 (configuration not stated),17%,/,/,/,9%,-16%
CCc1ccc(-n2c(Cc3ccccc3)n[nH]c2=S)cc1,-4%,?,-10%,-27%,10%,22µM*
COc1ccc(CCC(C)Nc2cccc(F)c2)cc1 (configuration not stated),45µM*,?,46%,18%,142%,57%
O=C(c1ccco1)N1CCN(CCCCN2C(=O)c3ccccc3C2=O)CC1,3%,-30%[59 µM],3%,17%,40%,-12%
COc1ccccc1CNc1ncnc2cc(OC)c(OC)cc12,7%,32µM*,5%,-16%,49%,-29%
O=C(NCc1ccc(F)cc1Cl)c1cc(=O)[nH]c2ccc(S(=O)(=O)N3CCCCC3)cc12,/,6%[59 µM],/,-2%,26%,-9%
O=C(CN1CCN(c2ccccc2O)CC1)Nc1ccc(S(=O)(=O)N2CCCCCC2)cc1,/,45µM*,-12%,-6%,2%,-23%
SMILES,Sfp PPTase inh,G9a block,L3MBTL1 inh,BAZ2B block,HP1b binding inh,JMJD2A Tudor inh
CN(C)C(=O)c1ccc(NC(=O)Cn2nnnc2-c2ccccc2F)cc1,/,10%[59 µM],/,2%,39%,-4%
N#CCCN1CCN(C(=S)c2ccc(-c3cc(Cl)ccc3Cl)o2)CC1,-14%,18µM*,3%,?,?,40µM*
COCCN1Cc2cccc(C(=O)Nc3ccc(C)c(F)c3)c2C1=O,/,-3%[59 µM],/,/,46%,-8%
O=C(CSc1nc2ccccc2s1)NC1CCCC1,-7%,22µM*,/,-23%,5%,-10%
O=C(CCCCn1c(=O)c2ccccc2n(Cc2cccc(F)c2)c1=O)NCc1ccc2c(c1)OCO2,/,-11%[59 µM],/,-4%,5%,-18%
C[C@@H]1c2ccccc2CN1CC1=NCCN1,-5%,/,/,/,/,/
COc1ccc(S(=O)(=O)NC(C)C(=O)Nc2cccc(C(C)=O)c2)cc1 (configuration not stated),-19%,?,-3%,7%,11%,-15%
C#CCOCCOCCOCCNc1nc(N2CCOCC2)nc(N2CCN(C(=O)CCCCCCCCCCNC(=O)[C@H]([C@@H](C)CC)n3cc(CCCCN=C(N)N)nn3)CC2)n1,/,-3%[2.33 µM],-2%,?,20%,-34%
Nc1ccc2c(c1)C(=O)C(=O)c1ccccc1-2,13%,6%[0.501 µM],/,?,20µM*,?
NS(=O)(=O)c1cc2c(cc1Cl)N[C@@H]([C@@H]1C[C@@H]3C=C[C@H]1C3)NS2(=O)=O,3%,/,/,/,/,/
CC=C1COC(C(=O)NCCOCCO)(C(F)(F)F)C=C1C=C(C)C (configuration not stated),-10%,/,/,/,36%,-12%
O=C1C2CC=C(Cl)CC2C(=O)N1c1ncn[nH]1 (configuration not stated),6%,?,?,56µM*,39%,89µM*
N#CCCn1c(=O)c(CCc2ccccc2)nc2cnc(Oc3cccc(Cl)c3)nc21,10%,-5%[12.7 µM],/,/,/,/
N#Cc1c(NC(=O)CSc2nc(N)cc(=O)[nH]2)sc2c1CCCCCC2,22%,45µM*,0%,2%,-2%,-13%
O=C(Cn1cc(S(=O)(=O)Cc2ccccc2F)c2ccccc21)NCc1ccccc1Cl,/,3%[59 µM],/,-4%,9%,-11%
C[n+]1cc(-c2ccccc2)n2c1CCCCC2,10%,71µM*,2%,45µM*,20%,-23%
CCOc1cc(CNc2ccc(N3CCN(C(C)=O)CC3)cc2)cc(Br)c1OC,?,28µM*,?,32µM*,?,35µM*
N#Cc1ccc(CN2CC3(CCN(C(=O)c4cnccn4)CC3)C2)cc1,20%,-2%[12.7 µM],/,/,/,/
O=C(Nc1ccc(Cl)c(S(=O)(=O)N2CCCC2)c1)c1nn(CCO)c(=O)c2ccccc12,/,50µM*,-2%,-29%,1%,-33%
CC(C)c1ccc(-c2noc(SCC(=O)N3CCN(c4ccccc4F)CC3)n2)cc1,/,4%[59 µM],/,8%,58%,5%
CCCOC(=O)c1cccc(Nc2nc(C(=O)OCC)nc3ccccc23)c1,/,6%[59 µM],/,3%,29%,-18%
